RE007 growth inh – less growth of the S. pombe RE007 Vpr strain | S. pombe RE007 Vpr strain, BacTiter-Glo ATP luminescence, 24 h | Potency, µM (titrated, usually from 92.2 µM), for the others: at the top dose activity change, negative = less growth, actives largely listed as inhibitors | 360,000 tested, 0.21% active; active = well fitted falling curve with a large enough effect; inconclusive = small, poorly fitted or top-dose-only effect; inactive = no such curve, though single readings can be large or run the other way; note: potency is the fitted concentration of half-maximal effect; % is set by controls: 0 for no effect and ±100 for the full control effect; nearly all actives have a fitted effect of over 50% in size
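Fission yeast RE007 carrying one integrated HIV-1 vpr copy, seeded at OD 0.01 in PMG+AL medium with 23 nL pinned compound. Grown 24 h at 30 degrees; viability read by BacTiter-Glo luminescence after 5 min.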
CHX counter – counter-screen for Shiga toxin inhibitors: cycloheximide protein synthesis inhibition; cell reporter, cycloheximide protein synthesis inhibition counterscreen; max response, %; 300,000 tested, 12% active; AID 2314; in the data active = max response mostly above about 13%, no sharp cut-off; inactive = mostly below about 14%; note: read at 38.3 µM for the half of the compounds with a filed dose; 0% is about no effect
Tb PYK inh – inhibitors of Trypanosoma brucei pyruvate kinase; TbPYK enzyme, Kinase-Glo Plus ATP luminescence, 45 min; AID 624173; Q57TT1; 410,000 tested, 0.12% active; Potency, µM (highest dose often 76.8 µM), without a hit: top-dose activity, negative = inhibition, usual class: inhibitors; note: potency is the fitted concentration of half-maximal effect; % is set by controls: 0 for no effect and ±100 for the full control effect; nearly all actives have a fitted effect of over 50% in size
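Assay buffer: 50 mM TEA pH 7.2, 100 mM KCl, 10 mM MgCl2, 0.05% BSA, 0.01% Tween-20. Pyruvate kinase from T. brucei plus substrate met compound, then ADP (130 uM final). Luminescence was read post 45 min RT.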
Shiga toxin inh – inhibitors of Shiga toxin in Vero cells; inhibition, % at 38.7 µM; Vero cells, Shiga toxin protein synthesis inhibition reporter; 290,000 tested, 9.2% active; AID 2315; in the data active = inhibition mostly above about 28%, no sharp cut-off; inactive = mostly below about 43%; note: 0% is about no effect
LmPK inhibitor – blocks Leishmania mexicana pyruvate kinase activity; purified LmPK, Kinase-Glo ATP luminescence, 1 h; Potency, µM (top dose mostly 57.5 µM), without a hit: at the highest dose activity change, negative = inhibition, usual class: inhibitors; Q27686; 290,000 tested, 0.37% active; note: potency is the fitted concentration of half-maximal effect; % is set by controls: 0 for no effect and ±100 for the full control effect
Target sequence (Q27686 whole entry, looked up): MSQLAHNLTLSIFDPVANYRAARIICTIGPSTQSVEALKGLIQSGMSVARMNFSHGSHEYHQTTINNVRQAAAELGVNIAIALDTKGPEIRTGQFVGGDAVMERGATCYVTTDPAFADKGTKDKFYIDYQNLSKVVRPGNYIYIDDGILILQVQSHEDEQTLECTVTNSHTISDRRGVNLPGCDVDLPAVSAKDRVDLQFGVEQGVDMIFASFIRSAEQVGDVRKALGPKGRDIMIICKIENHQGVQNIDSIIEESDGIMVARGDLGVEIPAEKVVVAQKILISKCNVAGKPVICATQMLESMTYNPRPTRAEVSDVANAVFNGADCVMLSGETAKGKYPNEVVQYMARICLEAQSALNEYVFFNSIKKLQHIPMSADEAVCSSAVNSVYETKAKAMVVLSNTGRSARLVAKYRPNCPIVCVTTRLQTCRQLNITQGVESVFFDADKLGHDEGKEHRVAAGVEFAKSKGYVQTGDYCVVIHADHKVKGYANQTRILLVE
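In 50 mM imidazole pH 7.2 with 7 mM MgCl2, LmPK (0.1 nM) turned over PEP (0.5 mM) and ADP (0.1 mM) for 1 h at room temperature. Luciferase read-out of ATP.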
Giardia FBPA inh – Giardia lamblia aldolase inhibition; A8B2U2; purified Giardia FBPA; Potency, µM (titrated, usually from 59.6 µM), for inactives: at the top dose activity, negative = inhibition, most hits filed as inhibitors; 290,000 tested, 0.71% active; AID 2451; note: potency is the fitted concentration of half-maximal effect; % is set by controls: 0 for no effect and ±100 for the full control effect; nearly all actives have a fitted effect of over 55% in size
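Giardia FBPA (40 nM reagent) was preincubated 10 min at RT with compound (up to 57.5 uM final), then substrate plus GAPDH/TPI/NAD/arsenate coupling system with diaphorase/resazurin was added; resorufin fluorescence (525/598 nm) was read after 20 min.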
* hit, by the source's call; ? = inconclusive; · = no result given; [ ] = another dose, or the depositor's remark. The sample as a whole holds a higher share of hits than the screen did. Unless noted, calls come from the whole dose curve; as a rule, active = well fitted curve in the direction sought with a large enough effect; inconclusive = small, poorly fitted or top-dose-only effect, or another doubt; inactive = no such curve, though single readings can be large; an effect the other way counts as inactive or inconclusive.

SMILES | RE007 growth inh | CHX counter | Tb PYK inh | Shiga toxin inh | LmPK inhibitor | Giardia FBPA inh
Cc1ccc(-n2c(O)c(C=Nc3ccccc3N)c(=O)[nH]c2=O)cc1C | -12.8% | 45.6* | -2.1% | 67.2* | -6.5% | 23.4%
N#CCSc1ccc2nc(-c3ccccc3)cn2n1 | -3.0% | 27.6 | 3.6% | 105.2* | -5.7% | -17.5%
CC(C)(C)C(=O)Nc1nc(-c2ccc3c(c2)OCO3)cs1 | -4.4% | 23.7* | 28.7% | 51.2* | 7.6% | -10.8%
O=C(NC(=S)Nc1ccccc1Br)C1CCCC1 | ? | 37.8* | -4.8% | 143.2* | -0.2% | ·
NC(=O)c1cccc(NC(=O)Nc2ccc(Cl)cc2)c1 | -15.0% | 18.5* | 0.7% | 21.5 | -1.0% | 13.7%
Cc1nc2ccc(NC(=O)COc3ccccc3[N+](=O)[O-])cc2s1 | -9.7% | 15.5 | -1.0% | 28.6 | 2.3% | -1.9%
C[C@@H]1CC[C@H]2C(=O)NC[C@@H](O)CN2[C@@H]1c1ccc(Br)cc1 | · | · | · | · | · | -0.9%[12.9 µM]
O=C(CCCCn1c(=O)c2ccccc2n(Cc2ccccc2F)c1=O)NCc1ccc2c(c1)OCO2 | · | · | 8.9% | · | · | ·
CC(=O)c1ccc(NC(=O)CCc2c(C)nn(-c3ccc(N4CCOCC4)nn3)c2C)cc1 | -4.6% | 44.3* | -23.2% | 39.7* | -6.6% | 8.3%
COc1ccccc1C(=O)n1nc(-c2ccccc2)nc1NCc1ccco1 | -8.4% | 20.6* | 0.5% | 46.2 | 2.2% | -0.9%
Cc1ccc2c(c1)N(C(=O)CCC(=O)NCc1cccs1)CCO2 | · | · | -0.3% | · | · | ·
CCOc1ccc2[nH]c3ncccc3c(=O)c2c1 | 1.4% | 17.3 | -9.2% | 39.7* | 1.1% | 3.1%
O=C(NCCc1ccc(Cl)cc1)C1COc2ccccc2O1 (stereo not drawn) | -21.0% | 12.7* | 14.2% | -2.9 | -0.1% | 6.4%
CC(C)(C)OC(=O)NC(Cc1ccccc1)C(O)c1ccco1 (stereo not drawn) | · | 19.0 | · | 32.1 | · | 0.0%
COc1ccc(S(=O)(=O)N2CCN(Cc3ccccc3)CC2)c(C)c1 | -4.2% | 1.0 | -0.1% | -12.1 | -0.6% | 7.9%
COc1ccccc1CN1CC(C(=O)N(C)Cc2nc(C)cs2)CCC1=O (stereo not drawn) | -12.0% | 17.0* | -7.0% | 38.6 | -6.3% | ·
O=C(Nc1ccc(Cl)cc1C(F)(F)F)c1ccc(Cl)cc1 | 13.9% | 15.6* | 0.9% | 31.6 | -4.4% | 5.1%
COc1ccc2c(c1O)C(=O)c1ccccc1C2=O | · | 4.9 | · | 0.9 | -7.2% | 4.0%
Cc1cc(N2C(=O)Cc3ccccc3C2=O)ccc1C(C)C | -18.4% | 18.9* | -1.3% | 26.7 | -0.5% | -12.2%
O=C(c1cc(COc2c(F)cccc2F)on1)N(Cc1ccccc1)CC1CC1 | 7.1% | 18.3* | 2.2% | 27.1 | -0.3% | -1.7%
Cc1ccc(/C=N/NC(=O)Cc2ccc(O)cc2)s1 | 10.9% | 27.2* | 0.1% | 25.5 | 0.4% | -4.0%
CCOc1ccc(Nc2nc(C)c(NC(=O)c3cccc(F)c3)c(Nc3ccc(OCC)cc3)n2)cc1 | · | · | 4.0% | · | · | ·
CCCOc1cccc(C2C(C(=O)c3ccco3)=C(O)C(=O)N2CCN(CC)CC)c1 (stereo not drawn) | 6.1% | -6.0 | -9.8% | 25.0 | 2.9% | -19.2%
COc1ccc(C(=O)/C=C/NCc2ccc(F)cc2)cc1OC | -12.0% | 7.7 | 1.6% | 25.6 | 8.7% | 4.7%
COc1ccc(Cc2nc3ccc(C(=O)NC(C)Cc4ncccc4C)cc3o2)cc1OC (stereo not drawn) | 0.1% | 29.7* | -5.3% | 39.2 | -4.7% | ·
O=C(c1ccccc1)C1Oc2ccccc2C2CC(c3cccs3)=NN12 (stereo not drawn) | -11.8% | -7.6 | 5.5% | 32.2 | 3.6% | -5.2%
C/C(Cn1nnc([N+](=O)[O-])n1)=N\NC(=O)c1ccc(O)cc1O | -18.0% | 69.0* | -10.7% | 72.1* | 3.4% | ?
COc1cc(NC(=S)Nc2ccc(N(C)C(C)=O)cc2)cc(OC)c1 | -1.9% | -2.7 | 5.8% | -19.0 | 1.4% | -14.6%
Nc1c(C(=O)N/N=C/c2ccc(Cl)cc2)cnn1-c1ccccc1 | 14.2% | 16.8 | -3.7% | 36.8 | 0.7% | 2.0%

Bioassay records: PubChem BioAssay, National Center for Advancing Translational Sciences (NCATS)
